Assay outcomes deposited in PubChem by National Center for Advancing Translational Sciences (NCATS).
FMDV inh – foot and mouth disease virus antiviral activity | FMDV antiviral cell-based qHTS | 410,000 compounds, 1.2% hits | AID 1159524 | Potency, µM (series often up to 57.9 µM), for inactives: at the top dose activity change, negative = inhibition, hits mostly inhibitors; calls by dose curve; tested in HEK293T cells; further: read-out not given here; potency means the concentration at half of the fitted maximal effect; nearly all actives have a fitted effect of over 45% in size
Marburg entry inh – Marburg virus entry inhibition | Marburg virus pseudotyped entry inhibition, cell reporter | Potency, µM (top dose mostly 37.8 µM), inactives show top-dose activity change, negative = inhibition, usual class: inhibitors | 300,000 compounds, 1.8% hits | AID 540276; calls by dose curve; tested in HEK293 cells; further: potency means the concentration at half of the fitted maximal effect
HCV inh – HCV inhibition; Huh7.5.1 HCVcc-Cre infection, luciferase reporter, 44 h; Potency, µM (highest dose often 41.8 µM), for inactives: top-dose activity change, negative = inhibition, actives largely listed as inhibitors; 340,000 compounds, 3.4% hits; AID 651820; active means well fitted inhibition curve with a large enough effect; inconclusive means small, poorly fitted or top-dose-only effect, or another doubt; inactive means no such curve, though single readings can be large or run the other way; further: potency means the concentration at half of the fitted maximal effect
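Reporter virus HCVcc-Cre (~0.5 moi) infects cells exposed to compound; seeding density 1,000 cells/well with 4 h settling beforehand. Luminescence, 15 sec read, taken 44 h post-infection following a 15 min RT substrate incubation.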
Lassa entry inh – inhibitors of Lassa virus binding or cell entry; Lassa virus pseudotype entry inhibition, cell reporter; Potency, µM (series often up to 37.9 µM), without a hit: top-dose activity change, negative = inhibition, usual class: inhibitors; 300,000 compounds, 1.2% hits; AID 540256; calls by dose curve; tested in HEK293 cells; further: potency means the concentration at half of the fitted maximal effect; nearly all actives have a fitted effect of over 50% in size
HCMV antiviral – blocks human cytomegalovirus replication | activity change, negative = inhibition, % at 57.5 µM | 410,000 compounds, 4.5% hits | HFF cells, HCMV-luciferase reporter, 72 h; active compounds read low; in the data active means activity change below about -60%; inconclusive means no clear call, values can overlap the other calls; inactive means above about -39%
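Inhibition of viral replication was scored as loss of reporter luminescence in HFFs infected with HCMV-luciferase (MOI 1 PFU/cell) for 72 h; compounds tested at 2 doses, normalized to buffer and Salinomycin controls.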
The depositor's hits bear a star; ? = inconclusive; . = no result shown; [ ] = dose if it differs, or a comment. Only some compounds are listed: those with a hit (about 7.9% of all), similar ones and a draw of the others. On the % scale 0 is the no-effect control and ±100 the full control effect.

SMILES	FMDV inh	Marburg entry inh	HCV inh	Lassa entry inh	HCMV antiviral
Cc1cc(CNC(=O)[C@H]2C[C@@H]2[C@H](NP(=O)(c2ccccc2)c2ccccc2)c2ccccc2)nn1C	0%	-10%	6%[8.37 µM]	-7%	-91*
CCCCn1c(=O)c(-[n+]2ccccc2)c([O-])c2ccccc21	-12%	26%	14%	-6%	-62*
O=C(N[C@H]1CC[C@@H](CCNS(=O)(=O)c2ccccc2Cl)O[C@@H]1CO)c1ccccc1	-19%	.	.	.	-23
COc1ccc(C(=O)/C=C/NCc2ccc(C)cc2)cc1	13%	-3%	-28%	?	-61*
CCc1cccc(NC(=O)Cn2nc(C)c3sc4ccccc4c3c2=O)c1	-12%	1%[46.1 µM]	.	-28%[46.1 µM]	14
COc1cc(NC(=O)c2c(F)c(F)c(F)c(F)c2F)c(OC)cc1Cl	?	?	11µM*	-28%	2
O=C(NCCCN1CCOCC1)c1onc(CSc2ccncc2)c1C(=O)NCCCN1CCOCC1	1%	.	9%	.	12
O=S(c1ccccc1O)S(=O)c1ccccc1O (stereo not drawn)	2%	2%[46.1 µM]	10µM*	-24%[46.1 µM]	-26
C=CCN(CC=C)CC(O)CN(c1cc([N+](=O)[O-])ccc1OC)S(=O)(=O)c1ccccc1 (stereo not drawn)	39%	?	12%	1%	-107*
Cc1ccc(C)c(NC(=O)Nc2nnc(N(CC(C)C)CC(C)C)s2)c1	-17%	21%[46.1 µM]	.	10%[46.1 µM]	-26
Cc1cc(Br)ccc1NC(=S)Nc1cccc([N+](=O)[O-])c1	-23%	25%	?	-3%	-64*
CN(C)S(=O)(=O)c1ccc2c(c1)nnn2CCNC(=O)Nc1ccc(Br)cc1	9%	.	.	16%[46.1 µM]	0
Cc1nn(Cc2ccc(C(=O)Nc3ccccc3F)cc2)c(C)c1Cl	4%	.	-11%	.	-62*
CCOc1ccc(-c2[nH]ncc2-c2ccc(Cl)cc2)c(O)c1	-15%	.	-12%	.	-86*
CC(C)c1ccc(C2c3c(-c4ccccc4O)n[nH]c3C(=O)N2Cc2ccncc2)cc1 (stereo not drawn)	-22%	?	.	?	-79*
COc1ccc(C(=O)/C(C#N)=N/Nc2ccccc2[N+](=O)[O-])cc1	-17%	?	4%	?	-10
CCCc1cc(C(=O)OCC(=O)NCCc2ccccc2)sc1C	-26%	.	.	.	?
CC[n+]1c(C)sc2c(C)cc(C)cc21	-4%	-7%[46.1 µM]	6%	-12%	7
CC(=O)OC[C@H]1O[C@H](CCON=C(C)CCN2CCCCc3nc(C)c(C)cc32)C=C[C@H]1OC(C)=O	.	16%[14.2 µM]	.	.	.
COc1cccc(N2CC(NC(=O)c3cc(Cl)ccc3OC)CC2=O)c1 (stereo not drawn)	-6%	.	.	20%[46.1 µM]	15
O=S(=O)(c1ccccc1)N(CC(O)Cn1c2ccccc2c2ccccc21)c1ccccc1 (stereo not drawn)	?	?	?	?	-15
O=C1c2ccccc2-c2nnc(-c3ccc(F)cc3)cc21	-22%	?	-10%	-12%[46.1 µM]	0
CCc1nn2c(=O)cc(COC(=O)c3ccccc3NC(=O)COc3ccc(C)c(C)c3)nc2s1	-9%	.	.	-3%[46.1 µM]	?
O=C(c1ccc2c(c1)OCO2)N(c1ccc(Br)cc1)C1C=CS(=O)(=O)C1 (stereo not drawn)	-19%	-4%	8%	-7%	-60*
Cc1cc(C)cc(N(C)S(=O)(=O)c2nnc(NC(=O)COc3ccc(C)c(C)c3)s2)c1	-16%	.	.	?	25
SMILES	FMDV inh	Marburg entry inh	HCV inh	Lassa entry inh	HCMV antiviral
O=C(NC1CCCC1)C(c1ccccn1)N(C(=O)c1csnn1)c1ccccc1Cl (stereo not drawn)	14%	-2%[46.1 µM]	13%	2%	-66*
Cc1cc(=O)n2c(C(=O)Nc3ccc(F)c(Cl)c3)c(C(=O)Nc3cccc(C)c3C)sc2n1	-16%	-2%[46.1 µM]	.	?	6
O=S(=O)(c1ccc(NC(=S)N2CCOCC2)cc1)N1CCCCC1	0%	.	.	.	21
O=C(Cc1ccc(NC(=O)N2CCCCc3ccccc32)cc1)NCc1ccccc1	-20%	.	.	?	20
Cc1cccc(NC(=O)COc2ccccc2C(=O)NC(C)c2ccccc2)c1 (stereo not drawn)	-18%	?	10µM*	?	.
O=C(C1CCN(S(=O)(=O)N2CCOCC2)CC1)N1CCN(c2ccc(F)cc2)CC1	-2%	-39%[46.1 µM]	?	1%[46.1 µM]	-74*
Cc1ccc(S(=O)(=O)c2cn(C)c3cc(N4CCN(C)CC4)c(F)cc3c2=O)c(C)c1	12%	.	13µM*	.	-20
CN(C)C(=O)CN1C(=O)NC2(CCCc3ccccc32)C1=O (stereo not drawn)	-2%	?	23%	?	21
CCN(CCO)c1ncnc2c1sc1nc(CC(C)C)c3c(c12)CC(C)(C)OC3	-14%	-19%	14µM*	2%	12
O=C(/C=C(\O)c1ccccc1)c1ccccc1O	49%	.	.	.	.
